Results taken from paper PMC4081100, “A DNA-binding-site landscape and regulatory network analysis for NAC transcription factors in Arabidopsis thaliana”.

Legend:
Assay in all cases: universal protein binding microarray (PBM); transcription factors of Arabidopsis thaliana; high values mean tight binding
Conditions in all cases: protein: recombinant; tags: GST; chain copies: 2; dsDNA, one strand shown
GST-ANAC092(1-176) = target: T1, GST-ANAC092(1-176) (Arabidopsis thaliana, UniProt Q9FKA0 1-176)
T1 sequence: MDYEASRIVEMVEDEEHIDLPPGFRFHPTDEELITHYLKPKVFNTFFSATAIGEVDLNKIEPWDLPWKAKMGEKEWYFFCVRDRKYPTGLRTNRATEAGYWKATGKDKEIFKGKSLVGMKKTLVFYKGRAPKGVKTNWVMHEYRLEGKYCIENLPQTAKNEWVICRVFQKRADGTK
Procedure, shortened: (§1)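 Protein amounts were determined by A280 or anti-GST western blot after glutathione–Sepharose 4B purification of GST-tagged proteins induced in cells, with zinc acetate included for zinc-finger proteins. Duplicate runs at 200 to 500 nM final were done on custom all-10-mer Agilent 4 × 180K arrays made double-stranded by primer extension. The normalised enrichment score (E-score) over gapped and ungapped 8-mers is the measure of binding.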

GST-NTL6(1-168) = GST-NTL6(1-168) (Arabidopsis thaliana, UniProt Q9SCK6 1-168)
Procedure, shortened: as §1

GST-ANAC019 NAC domain = target: T2, GST-ANAC019 NAC domain (Arabidopsis thaliana, UniProt Q9C932 14-162)
T2 sequence: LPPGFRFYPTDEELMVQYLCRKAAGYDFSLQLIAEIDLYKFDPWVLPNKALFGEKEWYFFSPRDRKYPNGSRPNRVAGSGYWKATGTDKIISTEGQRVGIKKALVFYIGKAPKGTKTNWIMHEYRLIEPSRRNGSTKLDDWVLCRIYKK
Procedure, shortened: as §1

GST-ANAC055(1-171) = target: T3, GST-ANAC055(1-171) (Arabidopsis thaliana, UniProt Q9LDY8 1-171)
T3 sequence: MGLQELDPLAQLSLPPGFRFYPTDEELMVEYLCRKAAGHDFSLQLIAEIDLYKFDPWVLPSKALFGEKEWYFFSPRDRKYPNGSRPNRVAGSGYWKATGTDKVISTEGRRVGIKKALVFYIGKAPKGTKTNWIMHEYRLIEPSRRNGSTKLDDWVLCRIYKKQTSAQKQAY
Procedure, shortened: as §1

GST-ATAF1 NAC domain = target: T4, GST-ATAF1 NAC domain (Arabidopsis thaliana, UniProt Q39013 7-158)
T4 sequence: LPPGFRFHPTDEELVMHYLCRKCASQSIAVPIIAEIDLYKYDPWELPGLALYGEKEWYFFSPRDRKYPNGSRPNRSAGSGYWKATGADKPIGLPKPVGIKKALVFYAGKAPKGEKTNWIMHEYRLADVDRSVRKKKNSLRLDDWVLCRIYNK
Procedure, shortened: as §1

[1] = target: T5, GST-ANAC092(1-285) full length (Arabidopsis thaliana, UniProt Q9FKA0 1-285)
T5 sequence: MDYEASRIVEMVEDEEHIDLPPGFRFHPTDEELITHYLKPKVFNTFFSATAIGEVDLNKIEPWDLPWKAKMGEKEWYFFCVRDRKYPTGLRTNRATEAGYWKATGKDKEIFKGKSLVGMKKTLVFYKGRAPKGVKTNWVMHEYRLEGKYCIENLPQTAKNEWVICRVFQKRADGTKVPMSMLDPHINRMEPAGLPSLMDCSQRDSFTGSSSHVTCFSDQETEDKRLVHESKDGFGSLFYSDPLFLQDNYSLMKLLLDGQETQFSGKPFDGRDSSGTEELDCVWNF
Procedure, shortened: as §1

GST-NST2(1-184) = target: T6, GST-NST2(1-184) (Arabidopsis thaliana, UniProt Q9M274 1-184)
T6 sequence: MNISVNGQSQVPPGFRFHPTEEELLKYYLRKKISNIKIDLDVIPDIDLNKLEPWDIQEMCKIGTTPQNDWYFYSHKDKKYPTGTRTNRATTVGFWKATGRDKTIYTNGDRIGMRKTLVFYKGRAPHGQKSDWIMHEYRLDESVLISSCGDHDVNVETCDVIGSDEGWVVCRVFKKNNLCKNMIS
Procedure, shortened: as §1

GST-NTL8 NAC domain = target: T7, GST-NTL8 NAC domain (Arabidopsis thaliana, UniProt Q9XIN7 14-156)
T7 sequence: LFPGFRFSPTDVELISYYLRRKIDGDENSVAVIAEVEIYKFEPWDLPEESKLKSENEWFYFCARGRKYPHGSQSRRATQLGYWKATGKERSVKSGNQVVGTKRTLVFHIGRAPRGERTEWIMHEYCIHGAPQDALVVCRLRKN
Procedure, shortened: as §1

GST-SND1(1-203) = target: T8, GST-SND1(1-203) (Arabidopsis thaliana, UniProt Q9LPI7 1-203)
T8 sequence: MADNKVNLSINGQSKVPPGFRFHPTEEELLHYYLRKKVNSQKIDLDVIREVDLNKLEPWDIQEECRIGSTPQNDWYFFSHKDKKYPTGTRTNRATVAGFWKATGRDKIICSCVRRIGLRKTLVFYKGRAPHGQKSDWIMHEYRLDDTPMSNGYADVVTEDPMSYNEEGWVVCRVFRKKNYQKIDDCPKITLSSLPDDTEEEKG
Procedure, shortened: as §1

GST-VND3 NAC domain = target: T9, GST-VND3 NAC domain (Arabidopsis thaliana, UniProt Q9FH59 12-162)
T9 sequence: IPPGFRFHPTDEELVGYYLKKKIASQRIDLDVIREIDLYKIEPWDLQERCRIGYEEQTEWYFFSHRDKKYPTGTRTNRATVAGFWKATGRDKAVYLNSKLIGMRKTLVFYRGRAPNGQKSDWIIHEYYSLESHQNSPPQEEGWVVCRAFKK
Procedure, shortened: as §1

GST-VND7 NAC domain = target: T10, GST-VND7 NAC domain (Arabidopsis thaliana, UniProt Q9C8W9 9-158)
T10 sequence: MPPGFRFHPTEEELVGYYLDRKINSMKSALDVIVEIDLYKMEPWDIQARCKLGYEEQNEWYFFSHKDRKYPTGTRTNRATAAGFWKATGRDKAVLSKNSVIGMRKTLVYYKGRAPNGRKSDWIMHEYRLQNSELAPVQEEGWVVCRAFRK
Procedure, shortened: as §1

GST-NAP(1-166) = target: T11, GST-NAP(1-166) (Arabidopsis thaliana, UniProt O49255 1-166)
T11 sequence: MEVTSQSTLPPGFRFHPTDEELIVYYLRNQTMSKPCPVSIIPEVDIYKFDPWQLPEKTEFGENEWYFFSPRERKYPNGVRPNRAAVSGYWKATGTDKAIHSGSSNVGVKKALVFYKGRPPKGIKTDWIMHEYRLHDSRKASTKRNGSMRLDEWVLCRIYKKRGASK
Procedure, shortened: as §1

GST-NTL6(1-168), sequence (Q9SCK6 1-168): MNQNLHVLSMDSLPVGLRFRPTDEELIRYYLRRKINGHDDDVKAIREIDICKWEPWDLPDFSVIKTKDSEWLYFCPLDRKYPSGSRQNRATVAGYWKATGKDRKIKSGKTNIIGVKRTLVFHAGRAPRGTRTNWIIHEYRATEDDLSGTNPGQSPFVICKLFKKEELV

Row | Sequence | binding signal (GST-ANAC092(1-176)) | binding signal (GST-NTL6(1-168)) | binding signal (GST-ANAC019 NAC domain) | binding signal (GST-ANAC055(1-171)) | binding signal (GST-ATAF1 NAC domain) | binding signal [1] | binding signal (GST-NST2(1-184)) | binding signal (GST-NTL8 NAC domain) | binding signal (GST-SND1(1-203)) | binding signal (GST-VND3 NAC domain) | binding signal (GST-VND7 NAC domain) | binding signal (GST-NAP(1-166))
1 | GAAGGTAA | 0.174 E-score | 0.329 E-score | 0.158 E-score | 0.111 E-score | 0.22 E-score | 0.25 E-score | 0.255 E-score | 0.463 E-score | 0.227 E-score | 0.148 E-score | 0.141 E-score | 
2 | TACGCTAA | 0.433 E-score | 0.118 E-score |  | 0.0682 E-score | 0.19 E-score | 0.44 E-score | 0.331 E-score |  | 0.475 E-score | 0.171 E-score | 0.131 E-score | 
3 | CTTGCTTA | 0.251 E-score | 0.416 E-score | 0.0719 E-score |  | 0.136 E-score | 0.347 E-score | 0.17 E-score | 0.194 E-score | 0.437 E-score | 0.124 E-score | 0.0501 E-score | 
4 | CTAAGCAA | 0.201 E-score | 0.461 E-score | 0.0628 E-score |  |  | 0.314 E-score | 0.272 E-score | 0.254 E-score | 0.473 E-score | 0.134 E-score | 0.184 E-score | 
5 | GTGGAGTA | 0.275 E-score | 0.0723 E-score |  | 0.0843 E-score | 0.217 E-score | 0.332 E-score | 0.242 E-score |  | 0.402 E-score | 0.0649 E-score | 0.15 E-score | 0.0918 E-score
6 | TAAGGAAA | 0.212 E-score | 0.478 E-score |  | 0.109 E-score | 0.157 E-score | 0.252 E-score | 0.152 E-score | 0.424 E-score | 0.334 E-score | 0.16 E-score | 0.0908 E-score | 0.0748 E-score
7 | TTAAGTAA | 0.236 E-score | 0.48 E-score | 0.198 E-score | 0.0996 E-score | 0.168 E-score | 0.3 E-score | 0.258 E-score | 0.34 E-score | 0.403 E-score | 0.17 E-score | 0.135 E-score | 
8 | GCACGTTA | 0.433 E-score |  | 0.153 E-score | 0.205 E-score | 0.226 E-score | 0.464 E-score | 0.234 E-score |  | 0.369 E-score | 0.217 E-score | 0.246 E-score | 0.222 E-score
